The results in this text go back to PubChem BioAssay.

Each structure is given as a SMILES string. Records with an inconclusive call do not appear. The source made the active and inactive calls.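 How the source made its calls, unless noted: active means viability at or below 10% of carrier control in both of two separate runs; inconclusive means viability at or below 10% in only one of the two runs; inactive means the rest.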

A short description of assay [1]: reducers of endogenous Her2 protein level, primary screen, SKBR3 breast tumor cells, AlphaScreen, ATP viability (AID 461;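 active means Her2 level under about 52% in both replicate screens, with viability over 70% of control, limit read from the data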;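 on Her2 level: lower value means less Her2 protein in the cells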;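 on viability: percent of carrier control wells set as 100% viability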). As to conditions: 18-24 h, measured here: SKBR3 viability, ATP luminescence, at 10 µM. For orientation: In Alpha technology, singlet oxygen from a donor bead excites a nearby acceptor bead.
In assay [2] the target is Receptor tyrosine-protein kinase erbB-2 (Homo sapiens) (UniProt P04626). The assay is described as above. To be noted: 18-24 h, at 10 µM, stronger effect = lower value.
Sequence of Receptor tyrosine-protein kinase erbB-2 (Homo sapiens) (P04626 whole entry, looked up): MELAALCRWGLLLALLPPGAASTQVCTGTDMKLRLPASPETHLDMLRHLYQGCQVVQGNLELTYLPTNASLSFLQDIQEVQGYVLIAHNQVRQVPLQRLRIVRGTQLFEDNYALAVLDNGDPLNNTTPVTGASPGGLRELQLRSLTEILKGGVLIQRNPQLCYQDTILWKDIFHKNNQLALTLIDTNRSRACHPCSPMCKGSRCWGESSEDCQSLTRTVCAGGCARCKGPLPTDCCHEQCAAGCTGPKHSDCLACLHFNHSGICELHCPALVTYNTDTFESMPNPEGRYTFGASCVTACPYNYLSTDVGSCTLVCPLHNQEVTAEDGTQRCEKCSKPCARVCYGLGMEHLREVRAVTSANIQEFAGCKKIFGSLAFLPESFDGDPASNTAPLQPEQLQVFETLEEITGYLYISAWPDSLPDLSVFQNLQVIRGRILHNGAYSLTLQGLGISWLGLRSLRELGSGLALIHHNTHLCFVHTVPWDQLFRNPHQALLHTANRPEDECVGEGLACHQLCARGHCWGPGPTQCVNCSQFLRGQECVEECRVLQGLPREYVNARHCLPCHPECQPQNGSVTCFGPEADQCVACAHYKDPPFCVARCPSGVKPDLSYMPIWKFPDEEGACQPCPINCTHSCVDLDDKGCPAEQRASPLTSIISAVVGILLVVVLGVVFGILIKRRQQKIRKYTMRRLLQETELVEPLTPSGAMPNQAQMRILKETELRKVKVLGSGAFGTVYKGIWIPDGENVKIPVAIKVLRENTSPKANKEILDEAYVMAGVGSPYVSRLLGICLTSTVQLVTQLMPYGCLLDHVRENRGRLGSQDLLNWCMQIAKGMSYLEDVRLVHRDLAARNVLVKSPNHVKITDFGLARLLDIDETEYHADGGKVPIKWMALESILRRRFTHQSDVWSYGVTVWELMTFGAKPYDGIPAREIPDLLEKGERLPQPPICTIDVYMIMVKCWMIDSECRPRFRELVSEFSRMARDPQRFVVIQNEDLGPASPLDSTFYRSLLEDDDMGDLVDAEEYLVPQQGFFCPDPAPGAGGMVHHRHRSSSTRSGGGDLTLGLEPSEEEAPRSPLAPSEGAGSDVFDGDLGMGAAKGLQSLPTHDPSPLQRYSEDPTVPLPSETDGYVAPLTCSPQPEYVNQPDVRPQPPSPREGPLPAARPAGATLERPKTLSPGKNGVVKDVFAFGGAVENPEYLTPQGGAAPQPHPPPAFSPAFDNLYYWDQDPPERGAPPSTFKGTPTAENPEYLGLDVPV
The nature of assay [3]: SK-BR-3 cell growth inhibitors, pilot screen, 24 h, human (AID 572).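 Further: compound exposure lasted between 18 and 24 h rather than exactly 24 h; 100% = carrier-treated control wells.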 As to conditions: SK-BR-3 viability, CellTiter-Glo luminescence, at 10 µM, stronger effect = lower value. On the technique in general: In ATP-based viability assays light output follows the ATP content of the culture.
Assay [4] can be described thus: HUVEC growth inhibition – cell-based, human, primary screen (AID 575;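 active means viability at or below 30% in both replicate assays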;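 further: 100% = median of untreated cell wells with 0.1% DMSO on each plate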). As to conditions: HUVEC proliferation, CellTiter-Glo luminescence, 72 h; at 10 µM; stronger effect = lower value.
A short description of assay [5]: growth inhibitors of H69AR lung tumor, primary screen, human, duplicate replicates (AID 580;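 active means viability at or under a set limit in both replicates, limit being median viability minus 3 SD, cut at about 48% in these data, passing the limit was not always enough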;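 further: 100% = mean luminescence of untreated wells and 0% = no signal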). To be noted: H69AR lung tumor cells viability, ATP luminescence, 72 h; at 10 µM; stronger effect = lower value.
Assay [6] in a line: reversal of MRP1-mediated doxorubicin resistance, pilot screen, H69AR cells, doxorubicin co-treatment (AID 601;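 active means viability loss from added drug above about 55%, and viability with drug at most 40%, in both replicates, limit read from the data, passing the limit was not always enough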). As to conditions: CellTiter-Glo, 72 h, at 10 µM; for differential viability (reversal): stronger effect = higher value.
Assay [7] is described as follows: 384-well plate pilot, post-Golgi transport modulator project, inhibition of yeast transport mutant growth (AID 636; in the data active means inhibition above about 31%). As to conditions: absorbance 615 nm, about 18 h, stronger effect = higher value.
Assay [8] is described as follows: growth suppression of yeast trafficking mutant, preliminary HTS, modulators of trafficking downstream of Golgi apparatus project, 1536-format plate, OD 615 nm (AID 637; in the data active means inhibition above about 30%). As to conditions: yeast transport mutant growth, absorbance 615 nm, 18 h; stronger effect = higher value.
Assay [9] can be described thus: OD615 S. cerevisiae growth inhibition, permissive medium, pilot counter-assay, permissive growth control for S. cerevisiae lifespan shortening project (AID 705;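 active means growth inhibition above 25% in both replicates, a cutoff set 3 SD above the mean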). To be noted: OD615, 24 h, at 10 µM, stronger effect = higher value.
A short description of assay [10]: Restrictive medium S. cerevisiae growth inhibition, OD615, pilot screen of yeast lifespan reduction project, restrictive growth control (AID 706;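 active means growth inhibition above a set limit, 3 SD over mean compound inhibition, in both replicates, cut at about 43% in these data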;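 further: modified DeaD lifespan yeast strain shifted to restrictive glucose medium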). As to conditions: OD615, 48 h, at 10 µM, stronger effect = higher value.
Assay [11] can be described thus: viability gain of MRP-1-high H69AR cells under doxorubicin, pilot screen, MRP-1 activator project, CellTiter-Glo, duplicate (AID 807;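 active means viability increase at or above a cutoff of the median across tested compounds plus 3 SD, cut at about 8.5% in these data, passing the limit was not always enough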;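 further: compound pretreatment 18-22 h then 72 h combined with doxorubicin; 0% = doxorubicin alone and 100% = vehicle without doxorubicin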). As to conditions: H69AR viability with doxorubicin, CellTiter-Glo luminescence; at 10 µM; stronger effect = higher value.
The nature of assay [12]: growth suppression of beta-catenin knockout HCT116, pilot screen, human colon tumor cells (AID 823;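 active means cell viability at or below a set limit in both duplicate runs, the limit being the all-compound median minus 4 SD, cut at about 23% in these data, passing the limit was not always enough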;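 further: 0% = wells killed by 20 µM Hyamine and 100% = untreated DMSO cell wells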). As to conditions: CellTiter-Glo, 60 h, at 10 µM, stronger effect = lower value.
The nature of assay [13]: growth suppression of PTEN-deleted HCT116, pilot screen, cell-based, HCT116 clonal line, CellTiter-Glo (AID 824;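 active means viability at or below 27.92% in each of two runs, the all-compound median minus 4 SD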;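 further: 0% = 20 µM Hyamine control and 100% = vehicle cell control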). To be noted: 60 h, at 10 µM, stronger effect = lower value.
Assay [14] can be described thus: inhibitors of the yeast RAM network, pilot screen, dse1pr::URA3 reporter, 5-FOA selection (AID 869;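 active means inhibition over a set limit, the all-compound mean plus 3 SD, in both replicate runs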;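 further: 0% = DMSO wells with no growth and 100% = 10 µM 1-NA-PP1 with full growth; RAM network block rescues cells from 5-FOA so hits raise OD615 growth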). As to conditions: S. cerevisiae dse1pr::URA3 5-FOA growth, OD615, 2 d; at 10 µM; stronger effect = higher value; strain carries analog-sensitive mutant Cbk1 kinase.
Assay [15] in a line: RAM signaling pathway blockade in yeast – S. cerevisiae, Pdr1DBD-CYC8 efflux-inhibited sensitized strain, primary screen (AID 1298;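 active means RAM network inhibition above 8.4% in each of two replicates, 3 SD over the compound average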;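 further: 0% = DMSO untreated cells without growth and 100% = 10 µM 1-NA-PP1 full growth; higher means more yeast growth rescued from 5-FOA killing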). To be noted: S. cerevisiae cbk1-as DSE1-URA3 strain, 5-FOA growth OD615, 2 d; at 50 µM; stronger effect = higher value.
Where [16] appears, read: H69AR cells + 2 uM doxorubicin, measured here: viability with 2 uM doxorubicin, stronger effect = lower value.
Where [17] appears, read: H69AR cells, compound alone cytotoxicity.

For the molecule `Cc1noc(/C=C/N(C)C)c1S(=O)(=O)N1CCc2ccccc21`, the viability (as a rule, a read-out of living cells in per cent, often relative to untreated cells) was 99% in [1]; 99% (inactive) in assay [3]; 67.4% (inactive) in [4]; 75.7% (inactive) in assay [5]; 95.9% in assay [6] (setting [16]); 75.7% in [6] (setting [17]). Moreover, the values for the viability in assay [12] and in assay [13] were 84.4% (inactive) and 68.7% (inactive), respectively. The Her2 level in assay [2] was 106% (inactive). The differential viability (reversal) in assay [6] (H69AR cells + 2 uM doxorubicin) was -20.2% (inactive). Further, the inhibition (usually the drop in the measured response relative to a control, in per cent) in assay [7] was 0.13% (inactive); in [8] it was -3.83% (inactive); in [14] it was 1.65% (inactive). Also, the growth inhibition in [9] is -22.4% (inactive); in [10], -28.7% (inactive). Further, the viability increase in assay [11] is -6.84% (inactive). For the same molecule, the RAM network inhibition in [15] is 10% (inactive).
As to `CCCCOCCCNC(=O)c1ccc(NC(C)=O)cc1`, the viability in [1] is 108%; in assay [3], 108% (inactive); in [4] it was 86.3% (inactive); in [5] it was 96.6% (inactive); in assay [6] (setting [16]), 86.6%; in assay [6] (setting [17]), 96.6%. For the same molecule, the viability in assay [12] is 104% (inactive); in assay [13], 97.4% (inactive). Also, the Her2 level in [2] was 133% (inactive). For the same molecule, the differential viability (reversal) in assay [6] (H69AR cells + 2 uM doxorubicin) was 10% (inactive). Besides, the values for the inhibition in assay [7], in assay [8] and in [14] were 1.04% (inactive), -10.7% (inactive) and 1.42% (inactive), respectively. For the same molecule, the growth inhibition is -9.19% (inactive) in assay [9] and -26.5% (inactive) in assay [10]. Also, the viability increase in [11] is 0.09% (inactive). Moreover, the RAM network inhibition in assay [15] was -0.63% (inactive).
Consider `CNC(=O)CN(c1ccc(C(C)C)cc1)S(C)(=O)=O`, for which the viability in assay [1] was 94%; in assay [3] it was 94% (inactive); in [4], 95.6% (inactive); in assay [5], 86.3% (inactive); in assay [6] (setting [16]), 85.9%; in assay [6] (setting [17]) it was 86.3%. Also, the viability was 95% (inactive) in assay [12] and 96.1% (inactive) in [13]. For the same molecule, the Her2 level in assay [2] is 108% (inactive). Besides, the differential viability (reversal) in assay [6] (H69AR cells + 2 uM doxorubicin) was 0.39% (inactive). Also, the inhibition in assay [7] is -3.25% (inactive); in [8], -4% (inactive); in [14] it was 1.04% (inactive). For the same molecule, the growth inhibition in assay [9] was -10.4% (inactive); in assay [10], -21.6% (inactive). Besides, the viability increase in assay [11] is 0.08% (inactive). In addition, in assay [15], the RAM network inhibition is 2.63% (inactive).
For `CCOc1ccc(NC2c3ccccc3C(=O)N2Cc2ccco2)cc1` (stereo not given), the viability was 83.5% in [1]; 83.5% (inactive) in assay [3]; 98.7% (inactive) in assay [4]; 96.2% (inactive) in assay [5]; 98.8% in assay [6] (setting [16]); 96.2% in assay [6] (setting [17]). Also, the figures for the viability in [12] and in assay [13] were 92.6% (inactive) and 85.4% (inactive), respectively. The Her2 level in assay [2] is 96.5% (inactive). Besides, the differential viability (reversal) in assay [6] (H69AR cells + 2 uM doxorubicin) is -2.58% (inactive). For the same molecule, the inhibition in assay [7] is 5% (inactive); in [8] it was 7.83% (inactive); in assay [14], 1.4% (inactive). Besides, the growth inhibition in [9] was 3.67% (inactive); in assay [10] it was 6.9% (inactive). Further, the viability increase in assay [11] is -0.75% (inactive). In assay [15], the RAM network inhibition is 5.57% (inactive).
Turning to `COCCNC(=O)c1ccc(CS(=O)(=O)c2c(Cl)cccc2Cl)o1`, the viability in assay [1] was 84.5%; in assay [3], 84.5% (inactive); in [4], 84% (inactive); in [5] it was 98.9% (inactive); in [6] (setting [16]), 94.8%; in assay [6] (setting [17]), 98.9%. The values for the viability in assay [12] and in assay [13] were 103% (inactive) and 93% (inactive), respectively. Further, the Her2 level in [2] is 116% (inactive). In [6] (H69AR cells + 2 uM doxorubicin), the differential viability (reversal) was 4.06% (inactive). The inhibition in assay [7] is -3.47% (inactive); in assay [8], -4.83% (inactive); in assay [14], 1.32% (inactive). The growth inhibition in assay [9] was -17.4% (inactive); in assay [10] it was -11.8% (inactive). Besides, in assay [11], the viability increase was -1.73% (inactive). Further, the RAM network inhibition in assay [15] was 1.21% (inactive).
